From PubChem BioAssay AID1159580 (chemical genetic matrix, 2015)
The campaign covered roughly 5,500 compounds. About 2,000 (36%) were called active. About 18% were inconclusive and are not listed. No stated cut-off is given here; in the data, active means normalized growth mostly below about 0.91 (no sharp cut-off); inconclusive means no clear call, values can overlap the other calls; inactive means mostly above about 0.92. Some of the results follow.

Assay: chemical genetic growth profiling, strain panel (AID 1159580);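 further: tested at 20 µM; growth read once vehicle control cultures reached saturation at 30 °C; 1 = growth at the plate median or of vehicle wells; lower values mean less growth of the strain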
Conditions: growth OD

Measured: normalized growth

N#Cc1c(Cl)cccc1Cl
inactive: S. cerevisiae deletion strains, locus YJR075W, strain HOC1, active compounds read low 1.02 | S. cerevisiae deletion strains, locus YKL009W, strain mrt4, active compounds read low 1.02 | S. cerevisiae deletion strains, locus YKL068W, active compounds read low 1.01 | S. cerevisiae deletion strains, locus YKL085W, strain MDH1 (second series), active compounds read low 1.01 | S. cerevisiae deletion strains, locus YKL085W, strain MDH1, active compounds read low 1.01 | S. cerevisiae deletion strains, locus YKL160W, strain elf1, active compounds read low 0.981 | S. cerevisiae deletion strains, locus YKL190W, strain CNB1, active compounds read low 1.02 | S. cerevisiae deletion strains, locus YKR001C, strain vps1, active compounds read low 1.01 | S. cerevisiae deletion strains, locus YKR026C, strain gcn3, active compounds read low 0.982 | S. cerevisiae deletion strains, locus YKR091W, strain srl3, active compounds read low 0.978 | S. cerevisiae deletion strains, locus YLL001W, strain dnm1, active compounds read low 0.988 | S. cerevisiae deletion strains, locus YLL026W, active compounds read low 0.975 | S. cerevisiae deletion strains, locus YLL041C, strain sdh2, active compounds read low 0.977 | S. cerevisiae deletion strains, locus YLR027C, strain aat2, active compounds read low 0.959 | S. cerevisiae deletion strains, locus YLR039C, strain RIC1, active compounds read low 1.01 | S. cerevisiae deletion strains, locus YLR058C, strain SHM2, active compounds read low 1.02 | S. cerevisiae deletion strains, locus YLR102C, strain apc9, active compounds read low 1.01 | S. cerevisiae deletion strains, locus YLR113W, strain HOG1, active compounds read low 0.987 | S. cerevisiae deletion strains, locus YLR221C, strain rsa3, active compounds read low 0.971 | S. cerevisiae deletion strains, locus YLR258W, strain gsy2, active compounds read low 0.991 | S. cerevisiae deletion strains, locus YLR262C, strain YPT6 (second series), active compounds read low 0.999 | S. cerevisiae deletion strains, locus YLR262C, strain YPT6, active compounds read low 1.05 | S. cerevisiae deletion strains, locus YLR268W, strain sec22, active compounds read low 0.999 | S. cerevisiae deletion strains, locus YLR320W, strain mms22, active compounds read low 0.988 | S. cerevisiae deletion strains, locus YLR330W, strain CHS5, active compounds read low 1.01 | S. cerevisiae deletion strains, locus YLR342W, strain FKS1 (second series), active compounds read low 1.04 | S. cerevisiae deletion strains, locus YLR342W, strain FKS1, active compounds read low 0.978 | S. cerevisiae deletion strains, locus YLR357W, strain rsc2, active compounds read low 0.978 | S. cerevisiae deletion strains, locus YLR370C, strain arc18, active compounds read low 0.965 | S. cerevisiae deletion strains, locus YLR371W, strain rom2, active compounds read low 1.01 | S. cerevisiae deletion strains, locus YLR384C, strain iki3, active compounds read low 0.975 | S. cerevisiae deletion strains, locus YLR418C, strain cdc73, active compounds read low 1.01 | S. cerevisiae deletion strains, locus YML016C, strain PPZ1, active compounds read low 1.01 | S. cerevisiae deletion strains, locus YML032C, strain rad52, active compounds read low 1.02 | S. cerevisiae deletion strains, locus YML120C, strain ndi1, active compounds read low 0.988 | S. cerevisiae deletion strains, locus YML124C, strain tub3, active compounds read low 1.01 | S. cerevisiae deletion strains, locus YMR058W, strain fet3, active compounds read low 0.968 | S. cerevisiae deletion strains, locus YMR078C, strain ctf18, active compounds read low 1.02 | S. cerevisiae deletion strains, locus YMR125W, strain sto1, active compounds read low 0.974 | S. cerevisiae deletion strains, locus YMR129W, active compounds read low 1.01 | S. cerevisiae deletion strains, locus YMR205C, strain PFK2, active compounds read low 1.01 | S. cerevisiae deletion strains, locus YMR223W, strain ubp8, active compounds read low 1.01 | S. cerevisiae deletion strains, locus YMR231W, strain pep5, active compounds read low 0.982 | S. cerevisiae deletion strains, locus YMR263W, strain SAP30, active compounds read low 1.02 | S. cerevisiae deletion strains, locus YMR307W, strain GAS1, active compounds read low 1.01 | S. cerevisiae deletion strains, locus YNL067W, strain RPL9B, active compounds read low 1.01 | S. cerevisiae deletion strains, locus YNL071W, strain lat1, active compounds read low 0.985 | S. cerevisiae deletion strains, locus YNL128W, strain TEP1, active compounds read low 1.01 | S. cerevisiae deletion strains, locus YNL153C, strain GIM3, active compounds read low 1.01 | S. cerevisiae deletion strains, locus YNL183C, strain NPR1, active compounds read low 0.902 | S. cerevisiae deletion strains, locus YNL209W, strain ssb2, active compounds read low 0.995 | S. cerevisiae deletion strains, locus YNL233W, strain BNI4, active compounds read low 1.02 | S. cerevisiae deletion strains, locus YNL248C, strain rpa49, active compounds read low 0.971 | S. cerevisiae deletion strains, locus YNL250W, strain rad50, active compounds read low 1.02 | S. cerevisiae deletion strains, locus YNL271C, strain bni1, active compounds read low 1.02 | S. cerevisiae deletion strains, locus YNL298W, strain CLA4, active compounds read low 1.02 | S. cerevisiae deletion strains, locus YNL307C, strain MCK1, active compounds read low 1.01 | S. cerevisiae deletion strains, locus YNL322C, strain KRE1 (second series), active compounds read low 0.978 | S. cerevisiae deletion strains, locus YNL322C, strain KRE1, active compounds read low 1.01 | S. cerevisiae deletion strains, locus YNR049C, strain mso1, active compounds read low 0.958 | S. cerevisiae deletion strains, locus YNR052C, strain pop2, active compounds read low 1.02 | S. cerevisiae deletion strains, locus YOL006C, strain TOP1, active compounds read low 1.04 | S. cerevisiae deletion strains, locus YOL012C, strain htz1 1.37 | S. cerevisiae deletion strains, locus YOL147C, strain pex11, active compounds read low 1.01 | S. cerevisiae deletion strains, locus YOR001W, strain rrp6, active compounds read low 0.993 | S. cerevisiae deletion strains, locus YOR061W, strain CKA2, active compounds read low 1.01 | S. cerevisiae deletion strains, locus YOR069W, strain VPS5, active compounds read low 1 | S. cerevisiae deletion strains, locus YOR070C, strain gyp1, active compounds read low 0.991 | S. cerevisiae deletion strains, locus YOR080W, strain dia2, active compounds read low 0.963 | S. cerevisiae deletion strains, locus YOR083W, strain WHI5, active compounds read low 0.974 | S. cerevisiae deletion strains, locus YOR106W, strain vam3, active compounds read low 0.974 | S. cerevisiae deletion strains, locus YOR136W, strain idh2, active compounds read low 1.01 | S. cerevisiae deletion strains, locus YOR144C, strain elg1, active compounds read low 1.01 | S. cerevisiae deletion strains, locus YOR184W, strain ser1, active compounds read low 1.03 | S. cerevisiae deletion strains, locus YOR231W, strain MKK1, active compounds read low 0.966 | S. cerevisiae deletion strains, locus YOR265W, strain rbl2, active compounds read low 0.966 | S. cerevisiae deletion strains, locus YOR270C, strain vph1, active compounds read low 1.01 | S. cerevisiae deletion strains, locus YOR290C, strain snf2, active compounds read low 0.985 | S. cerevisiae deletion strains, locus YOR316C, strain cot1, active compounds read low 1.01 | S. cerevisiae deletion strains, locus YPL051W, strain arl3, active compounds read low 0.995 | S. cerevisiae deletion strains, locus YPL055C, strain LGE1, active compounds read low 1.05 | S. cerevisiae deletion strains, locus YPL078C, strain atp4, active compounds read low 0.984 | S. cerevisiae deletion strains, locus YPL106C, strain sse1, active compounds read low 0.975 | S. cerevisiae deletion strains, locus YPL240C, strain hsp82, active compounds read low 0.979 | S. cerevisiae deletion strains, locus YPL241C, strain CIN2, active compounds read low 1.01 | S. cerevisiae deletion strains, locus YPL256C, strain CLN2, active compounds read low 0.968 | S. cerevisiae deletion strains, locus YPR119W, strain clb2, active compounds read low 1.01 | S. cerevisiae deletion strains, locus YPR141C, strain kar3, active compounds read low 1.02 | S. cerevisiae deletion strains, locus YPR163C, strain tif3, active compounds read low 1.02 | S. cerevisiae deletion strains, locus YPR167C, strain met16, active compounds read low 1.02 | S. cerevisiae deletion strains, strain wtn01, active compounds read low 1.02 | S. cerevisiae strains, strain wild type, active compounds read low 1.01
